Assay outcomes: PubChem BioAssay, National Center for Advancing Translational Sciences (NCATS)
Only some compounds are listed: those with a hit (about 2.9% of all), similar ones and a draw of the others.
ATXN viability: Viability Counterscreen for Primary qHTS for Inhibitors of ATXN expression; S2 cells (HEK-293 line with an ATXN2-luciferase reporter) viability, CellTiter-Fluor protease fluorescence, 24 h; Potency, µM (titrated, usually from 56.7 µM), most hits filed as cytotoxic; 400,000 compounds, 0.49% hits; further: nearly all actives have a fitted effect of over 40% in size
ATXN2 expr inh: Primary qHTS for Inhibitors of ATXN expression. HEK-293 ATXN2-luciferase reporter, luminescence, 24 h. Potency, µM (titrated, usually from 57 µM), for the others: at the highest dose activity change, negative = inhibition, usual class: inhibitors. 360,000 compounds, 0.72% hits. AID 1745845, 2022; further: on the % scale 0 is the no-effect control and ±100 the full control effect; nearly all actives have a fitted effect of over 55% in size
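ATXN2-luciferase reporter cells (luciferase flanked by upstream and downstream ATXN2 gene portions) were treated 24 h at 37 °C with compounds at up to 57 uM. SteadyGlo luminescence gave expression; GF-AFC fluorescence gave viability.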
A549 tox: Nrf2 qHTS screen for inhibitors: counterscreen for cytotoxicity; Potency, µM (series often up to 46 µM), without a hit: at the top dose activity change, negative = cytotoxicity, most hits filed as inhibitors; 390,000 compounds, 0.16% hits; A549 ARE-Fluc cells, CellTiter-Fluor viability, 18-24 h; AID 504648, 2011; further: on the % scale 0 is the no-effect control and ±100 the full control effect
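A549 ARE_Fluc cells in 5% FBS OPTI-MEM were exposed to compounds in concentration-response for 18-24 h at 37 deg C. Viability was read by CellTiter-Fluor fluorescence (Ex 405/Em 525) after 30 min, before the luciferase read.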
Nrf2 activator: qHTS of Nrf2 Activators; AREc32 ARE-luciferase reporter (MCF7-derived line), luminescence, 24 h; Potency, µM (titrated, usually from 46.1 µM), for inactives: at the top dose activation, hits mostly activators; 410,000 compounds, 0.31% hits; further: % of control where 0% means no effect; nearly all actives have a fitted effect of over 65% in size
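AREc32 cells carrying an ARE-driven firefly luciferase reporter were seeded at 1000 cells/well in OPTI-MEM with 5% FBS, then exposed to compound for 24 hr at 37 deg C. Luminescence was read with Steady-Glo after 30 min at RT.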
Nrf2 inh: Nrf2 qHTS screen for inhibitors. A549 ARE-Fluc reporter, luciferase luminescence, 18-24 h. Potency, µM (top dose mostly 46 µM), for the others: at the highest dose activity change, negative = inhibition, hits mostly inhibitors. 360,000 compounds, 2.1% hits; further: on the % scale 0 is the no-effect control and ±100 the full control effect; nearly all actives have a fitted effect of over 60% in size
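Nrf2 function is reported as luminescence of an ARE-controlled luciferase in A549 cells. Compounds were tested at several concentrations, and a CellTiter-Fluor read on the same wells flagged cytotoxicity.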
An asterisk follows results filed as active; i = inactive; ? = inconclusive; · = no result shown; ! = a repeat was not active; [ ] = another dose, or the depositor's remark. The call rests on the fitted dose curve; in most records, active means well fitted curve in the direction sought with a large enough effect; inconclusive means small, poorly fitted or top-dose-only effect, or another doubt; inactive means no such curve, though single readings can be large; an effect the other way counts as inactive or inconclusive. Potency means the concentration at half of the fitted maximal effect.

SMILES	ATXN viability	ATXN2 expr inh	A549 tox	Nrf2 activator	Nrf2 inh
CS(=O)(=O)N1CCN(c2nnc(-c3ccccc3)c3ccccc23)CC1	i	-8%	-3%	0%	-21%
COC(=O)c1cc(NC(=O)Cc2coc3cc(OC)ccc23)cc(C(=O)OC)c1	i	-3%	-2%	3%	?
CC(C)(C)c1ccc(S(=O)(=O)Nc2ccc(C(O)(C(F)(F)F)C(F)(F)F)cc2)cc1	18µM*	?	·	-3%	·
Cc1cc(N2CCOCC2)n2nc(C)c(-c3ccccc3Cl)c2n1	i	-7%	?	0%	16µM*
Cc1cc2oc(=O)c(CC(=O)NCCCN(C)C)c(C)c2c2occ(C(C)(C)C)c12	22µM*	-28%	-6%	7%	16%
O=S(=O)(Nc1ccc(-c2csc(-c3ccccc3)n2)cc1)c1ccc(F)cc1	?	?	-13%	-1%	-21%
COc1ccc2occ(CC(=O)Nc3ccc(S(=O)(=O)Nc4nc(C)cc(C)n4)cc3)c2c1	i	5%	-3%	2%	18%
O=C(COC(=O)c1cc(Cl)nc2ccccc12)c1ccc(Cl)cc1	i	-4%	2%	0%	4%
COc1ccc(COc2ccsc2C(=O)Nc2ccc(Cl)cc2)cc1	?	-25%	?	8.9µM*	?
O=[N+]([O-])c1ccc(O)c(/C=N/Nc2ncnc3c2cnn3-c2ccccc2)c1	?	2.8µM*	-7%	3%	1%
COC(=O)[C@]1(Cc2ccccc2)N[C@H](c2ccc(-c3ccc(Cl)c(Cl)c3)cc2)[C@@H]2C(=O)N(C)C(=O)[C@@H]21	i	-6%	-5%	0%	-5%
O=C(CSc1nnnn1-c1ccc2c(c1)OCCO2)OC1CCCCC1	i	6%	0%	3%	6%
COc1cc(/C=C/C(=O)Nc2cccc(S(=O)(=O)N3CCOCC3)c2)ccc1OCC#N	i	-33%	-9%	0%	15µM*
COc1ccc(CNC(=O)C[C@H]2C[C@H](C(=O)N(C(C)C)C(C)C)[C@@]3(C)c4[nH]c5ccc(Cl)cc5c4CCN3C2=O)cc1OC	?	?	-27%	8%	?
CCCc1cc(-c2nc(-c3ccc(Br)cc3)cs2)ccn1	i	25%	-4%	0%	6%
Cc1ccnn1CC(=O)N/N=C/c1ccc([N+](=O)[O-])s1	i	?	-22%	1%	26µM*
Cc1coc2cc3oc(=O)c(CC(=O)NCc4ccc(F)cc4)c(C)c3cc12	·	·	-3%	0%	7%
COc1cc(OC)cc(-c2c(Sc3ccccc3)c3cc(-c4ccc(OC)c(F)c4)ccc3n2C)c1	i	-4%	·	-1%	·
COc1ccc(C)cc1Nc1n[n+](-c2ccccc2)c(-c2c(Cl)cccc2Cl)s1	11µM*	0%	?	5%	?
CCCOc1ccc(CNC(=O)CCCn2ncn3c(cc4sc(CC)cc43)c2=O)cc1	·	·	?	-2%	23µM*
CC(O)CNCCNCc1c(OCc2ccccc2)ccc2ccccc12 (stereo not drawn)	?	25µM*	-7%	13%	?
Cn1nnnc1Sc1ncnc2scc(-c3ccccc3Cl)c12	?	20µM*	-4%	-2%	26µM*
CC(C)(C)c1ccc(C(=O)NCc2nnc(SCC(=O)NC3CCCCC3)o2)cc1	i	5%	-12%	-1%	4%
COc1ccc(-c2cc3ccccc3nc2N)cc1OC	i	·	-1%	2%	16µM*
CS(=O)(=O)Nc1ccc(S(=O)(=O)NC2CCCCC2)cc1	i	7%	-6%	-1%[9.22 µM]	-17%
SMILES	ATXN viability	ATXN2 expr inh	A549 tox	Nrf2 activator	Nrf2 inh
CC1Cc2cc(S(=O)(=O)NCCc3ccccc3)ccc2N1C(=O)C1CC1 (stereo not drawn)	i	-15%	-2%	0%	?
Cc1onc(-c2ccccc2)c1C(=O)N/N=C/c1c[nH]c2ccccc12	i	?	?	8%	15µM*
CCOc1ccccc1CNC(=O)C1CCCN(c2nnc(C)c3c(C)n(-c4ccccc4)nc23)C1 (stereo not drawn)	7.9µM*	?	?	3%	23µM*!
COc1cc(NC(=S)NCCC(c2ccccc2)c2ccccc2)cc(OC)c1	i	-12%	?	2%	23µM*
CC(C)C[C@H](NC(=O)[C@@H](Cc1ccccc1)n1c(=O)[nH]c2ccccc2c1=O)C(=O)N[C@@H](Cc1ccccc1)C(=O)O	i	3%	7%	0%	-1%
Cc1ccccc1NS(=O)(=O)c1ccc(C(=O)NCC(C)(C)N2CCOCC2)cc1	i	-16%	-7%	0%	10µM*
COc1cccc2cc(C(=O)Nc3ccccc3C(=O)N3CCOCC3)oc12	i	4%	5%	-1%	-17%
CCOCCn1c(CN2CCN(c3cccc(Cl)c3)CC2)nc2c1c(=O)n(C)c(=O)n2C	?	?	-4%	3%	?
Cc1cccc(N2CCN(C(=O)c3cc4cc(F)ccc4[nH]3)CC2)c1C	i	-5%	-4%	7.1µM*	18%
COc1ccc(C(=O)/C=C2\Sc3ccccc3N2C)cc1	·	33%[11.3 µM]	-12%	4%	?
C=CCn1c(CNc2ccccc2)nnc1SCC(=O)N/N=C/c1ccccc1O	i	18µM*	-5%	0%	·
CC[C@H](C)[C@@H](CNC)NC[C@@H](Cc1ccc(O)cc1)NCC(C)(C)C	i	-7%	-21%	0%	9%
CC(=NNC(=S)N(Cc1ccccn1)Cc1ccccn1)c1cnccn1	?	1.3µM*	?	9%	?
Cc1ccc(C(=O)NCC2CCCO2)cc1[N+](=O)[O-] (stereo not drawn)	i	1%	1%	0%	1%
COC(=O)C1=C(C)N(Cc2ccccc2)C(=NCc2cccc(C(F)(F)F)c2)N[C@H]1c1cccc(F)c1	·	32µM*	-11%	-3%	4%
O=C(CC1(O)C(=O)Nc2ccccc21)c1ccccc1O (stereo not drawn)	?	-3%	-9%	3%	-10%
CCCn1c(NC(=O)c2ccc([N+](=O)[O-])o2)nc2ccccc21	i	-35%	-11%	13µM*	1%
CCN(CC)C(=O)C1CCN(S(=O)(=O)c2ccc3oc4ccccc4c3c2)CC1	?	-23%	-4%	0%	21µM*
COc1ccc2nc(NC(=O)c3ccccc3C(=O)O)sc2c1	i	7%	0%	4%	-15%
